An excerpt weighted towards active compounds, which were near 11% of everything screened.
BAZ2B block: blocks human BAZ2B | Q9UIF8 | AlphaScreen BAZ2B-H3K14Ac peptide displacement | Potency, µM (titrated, usually from 114 µM), inactives show top-dose activity change, negative = inhibition, actives largely listed as inhibitors | actives 4.4% (n = 360,000) | AID 504333; further: on the % scale 0 is the no-effect control and ±100 the full control effect; nearly all actives have a fitted effect of over 60% in size
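AlphaScreen displacement: compounds (up to 110uM) incubated 30 min at room temperature with a preformed 50 nM BAZ2B/50 nM biotinylated H3K14Ac peptide complex in PBS pH 7.4 with Tween-20. Donor and acceptor beads at 10 ug/mL final added, 20 min light-protected before reading.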
G9a block: blocks human histone lysine methyltransferase G9a; Q96KQ7; G9a H3K9 monomethylation, AlphaScreen, 2 h; Potency, µM (doses to about 102 µM), inactives show at the highest dose activity, negative = inhibition, actives largely listed as inhibitors; actives 8.8% (n = 350,000); further: on the % scale 0 is the no-effect control and ±100 the full control effect; nearly all actives have a fitted effect of over 75% in size
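Signal arises when biotinylated H3K9 peptide, once monomethylated, bridges streptavidin donor and antibody-captured acceptor beads. Enzyme at 20 nM was preincubated 15 min with test compounds; peptide 500 nM and SAM 20 uM then reacted for 2 h.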
L3MBTL1 block: blocks human L3MBTL1; actives 0.66% (n = 230,000); Q9Y468; Potency, µM (highest dose often 57.1 µM), for inactives: at the highest dose activity, negative = inhibition, hits mostly inhibitors; AlphaScreen L3MBTL1–H3K9me1 peptide binding; further: on the % scale 0 is the no-effect control and ±100 the full control effect; nearly all actives have a fitted effect of over 60% in size
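L3MBTL1 50 nM + b-AHA-H3(1-15)K9me1 75 nM, 30 min RT; compound added, 30 min RT; streptavidin donor/Ni-chelate acceptor beads 10 ug/mL each final, 30 min RT dark; AlphaScreen read.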
HP1b binding inh: blocks HP1-beta chromodomain binding to methylated histone tails; Potency, µM (series often up to 114 µM), for inactives: top-dose activity change, negative = inhibition, hits mostly inhibitors; AlphaScreen HP1-beta / biotin-H3K9me3 peptide binding; actives 0.56% (n = 390,000); P83916; further: nearly all actives have a fitted effect of over 70% in size
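AlphaScreen: HP1-beta (50 nM) preformed 30 min with biotin-H3(1-18)K9me3 peptide (50 nM) in PBS pH 7.4, 0.01% Tween-20. Compound added for 30 min at RT, then streptavidin donor/nickel chelate acceptor beads (10 ug/mL) for 30 min.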
JMJD2A Tudor inh: inhibitors of human JMJD2A Tudor domain; AlphaScreen JMJD2A-Tudor / H3K4me3 peptide binding; actives 4.4% (n = 390,000); Potency, µM (doses to about 114 µM), without a hit: top-dose activity change, negative = inhibition, actives largely listed as inhibitors; O75164; AID 504339; further: on the % scale 0 is the no-effect control and ±100 the full control effect; nearly all actives have a fitted effect of over 50% in size
Target sequence (O75164 whole entry, looked up, the tested form may be a part): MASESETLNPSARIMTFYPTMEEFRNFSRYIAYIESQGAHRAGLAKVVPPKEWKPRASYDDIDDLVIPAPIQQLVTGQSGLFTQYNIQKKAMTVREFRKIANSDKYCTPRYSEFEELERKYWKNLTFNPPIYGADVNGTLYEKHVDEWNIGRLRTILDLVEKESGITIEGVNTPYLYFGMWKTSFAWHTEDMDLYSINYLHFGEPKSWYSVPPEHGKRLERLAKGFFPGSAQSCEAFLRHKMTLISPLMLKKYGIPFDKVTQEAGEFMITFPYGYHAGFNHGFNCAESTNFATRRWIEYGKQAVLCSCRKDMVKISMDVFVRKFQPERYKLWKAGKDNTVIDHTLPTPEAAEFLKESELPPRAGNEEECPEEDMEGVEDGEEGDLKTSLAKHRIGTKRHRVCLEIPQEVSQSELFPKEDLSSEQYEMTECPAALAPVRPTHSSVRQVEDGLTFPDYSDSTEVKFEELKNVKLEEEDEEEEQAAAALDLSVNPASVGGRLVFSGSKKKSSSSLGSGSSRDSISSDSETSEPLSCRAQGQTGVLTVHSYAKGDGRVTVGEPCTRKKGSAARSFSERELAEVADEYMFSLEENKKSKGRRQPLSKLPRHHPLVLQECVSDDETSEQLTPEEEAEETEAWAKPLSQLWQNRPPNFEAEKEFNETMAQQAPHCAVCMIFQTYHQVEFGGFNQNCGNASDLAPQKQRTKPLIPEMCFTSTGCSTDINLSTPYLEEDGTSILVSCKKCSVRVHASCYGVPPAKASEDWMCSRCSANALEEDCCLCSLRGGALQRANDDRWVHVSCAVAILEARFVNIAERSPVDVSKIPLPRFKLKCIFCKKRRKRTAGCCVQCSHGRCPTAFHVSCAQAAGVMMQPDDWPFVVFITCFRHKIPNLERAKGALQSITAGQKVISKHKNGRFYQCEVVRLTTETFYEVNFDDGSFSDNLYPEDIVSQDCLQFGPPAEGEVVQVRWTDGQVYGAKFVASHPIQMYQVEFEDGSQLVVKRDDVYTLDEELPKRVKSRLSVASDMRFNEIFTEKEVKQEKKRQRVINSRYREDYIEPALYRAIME
Numbers without * were called inactive; ? = inconclusive; nt = not tested or not shown; [ ] = dose if it differs, or a comment. The call rests on the fitted dose curve; in most records, active means well fitted inhibition curve with a large enough effect; inconclusive means small, poorly fitted or top-dose-only effect; inactive means no such curve, though single readings can be large or run the other way. Potency means the concentration at half of the fitted maximal effect.

SMILES	BAZ2B block	G9a block	L3MBTL1 block	HP1b binding inh	JMJD2A Tudor inh
Cc1ccc2oc(=O)c3cc(C(=O)NCCN4CCN(C)CC4)sc3c2c1	12%	19%[59 µM]	35µM*	42%	-11%
Cc1ccccc1NC1=C/C(=N\S(=O)(=O)c2ccc(C(=O)O)cc2)c2ccccc2C1=O	13µM*	32µM*	nt	45µM*	40µM*
O=C(NCC1CCCO1)C1CCCN(S(=O)(=O)c2cc(Cl)ccc2Cl)C1 (stereo not given)	-2%	62%	nt	9%	-15%
O=C(Cc1cccc(NC(=O)C2CCN(C(=O)C3CCC3)CC2)c1)Nc1cccc(C(=O)N2CCCC2)c1	10%	24%[2.33 µM]	0%	31%	-20%
COc1cccc(CN(C(=O)c2cccs2)C2CCS(=O)(=O)C2)c1 (stereo not given)	-14%	20%	nt	10%	56µM*
O=C1C2C3CCCC3=C3CCCC3C2C(=O)N1c1ccccc1Cl (stereo not given)	nt	nt	nt	34%	-17%
COc1cc(/C=C2/SC(=Nc3ccc(O)cc3)NC2=O)ccc1O	-14%	nt	-3%	7%	-1%[11.4 µM]
CC(=O)c1cc(O)c2ccccc2c1O	45µM*	3.2µM*	-27%	?	56µM*
N#C/C(=C\Nc1ccc2cn[nH]c2c1)c1nc(-c2ccccc2)cs1	nt	71µM*	nt	33%	-11%
S=c1[nH]nc(COc2ccccc2)n1-c1ccc(Cl)cc1	nt	nt	nt	22%	-29%
Cn1cnnc1SC1CCCCC1NS(=O)(=O)c1ccccc1 (stereo not given)	11%	3%[59 µM]	-7%	32%	-10%
Cc1ccc(NC(=O)c2c(C)oc3ccc(O)c(CN4CCCCCC4)c23)cc1	-22%	-26%[59 µM]	nt	-26%	-30%
O=C(CCCSc1ccccc1)Nc1nc(-c2ccccn2)cs1	-1%	?	nt	16%	-27%
Cc1ccccc1-n1c(=O)c2ccccc2n2c(=O)[nH]nc12	-3%	12%[59 µM]	-7%	39%	4%[57.1 µM]
Cc1ccc(CNC(=O)c2ccc3c(c2)NC(=O)C(CS(=O)(=O)Cc2ccc(F)cc2)N3)cc1 (stereo not given)	8%[57.1 µM]	?	nt	-3%	-6%
COc1cccc(C(=O)NC(=S)Nc2ccc(N3CCCC3)cc2)c1	13µM*	8.9µM*	?	?	40µM*
CC1(C2(O)CCCCC2)NCCc2ccccc21 (stereo not given)	35µM*	32µM*	6%	71µM*	0.89µM*
CCOc1cc(/C=C2/SC(=S)N(CC(=O)O)C2=O)ccc1OC(=O)c1cccs1	?	?	-25%	-1%	?
O=C(Nc1ccc(Cl)cc1F)C1CCCN(C2=NS(=O)(=O)c3ccccc32)C1 (stereo not given)	13%	50µM*	4%	22%	-18%
O=C(Oc1ccccc1C(=O)N1CCOCC1)c1ccc(Br)cc1	8%	-17%[59 µM]	nt	20%	-10%
CCOC(=O)c1c(C)c(C(=O)Nc2ccc(N(C)C)cc2)c(C)n1CC	?	2µM*	-14%	-10%	?
CCCOc1ccc(C(=O)Nc2ccc(Cl)c(-c3nc4ncccc4o3)c2)cc1	1%	-1%[59 µM]	nt	38%	-10%
COc1cc(C(CCN2CCCCC2)c2c(OC)cc(OC)c3c2OC(=O)CC3c2ccc(N(C)C)cc2)cc(OC)c1OC (stereo not given)	nt	nt	nt	?	40µM*
O=C(C[n+]1cc(-c2ccccc2)n2c1CCCCC2)c1ccc(Br)cc1	-24%	50µM*	-9%	16%	-17%
COC(=O)CCCCCCCCCC[N+]1(C)CCCCC1	-35%	16µM*	14%	13%	?
O=C(/C=C/c1cccs1)NC(=S)NNC(=O)c1ccccc1O	?	10µM*	35µM*	6%	79µM*
